Our source for the Potency and outcome values is PubChem BioAssay (NCATS).

Structures are written as SMILES. Where “and” joins values, the source holds several entries; their conditions need not be identical. Equal entries are not always repeated. Inconclusive results are not listed. Calls of active or inactive are those of the source. Calls follow the shape of the dose curve; as a rule, active = well fitted curve in the direction sought with a large enough effect; inconclusive = small, poorly fitted or top-dose-only effect, or another doubt; inactive = no such curve, though single readings can be large; an effect the other way counts as inactive or inconclusive.

The nature of assay [1]: qHTS of pediatric cancer cell lines to identify multiple opportunities for drug repurposing: Confirmatory screen for Rh30 cells (AID 1347126). Also: nearly all actives have a fitted effect of over 55% in size. Also: potency is read from the fitted curve at half-maximal effect. Conditions: Rh30 rhabdomyosarcoma cell viability; series mostly up to 45.9 µM. The gist of the method: (§1)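 Viability after 48 h compound treatment at 37C, 500-1,000 cells/well, read as ATP luminescence with CellTiter-Glo. Primary screens used 11-point (MIPE, 0.78 nM-46 µM) or 8-point (NPC, 0.59 nM-46 µM) final concentrations; follow-up screens used 11-point dilutions.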

For assay [2], the system named is Zika virus NS2B-NS3 protease. Kind of assay: Primary screen GU AMC qHTS for Zika virus inhibitors (AID 1347154). Also: nearly all actives have a fitted effect of over 70% in size. As to conditions: Zika NS2B-NS3 unlinked protease, AMC fluorogenic substrate; series mostly up to 54.1 µM. The gist of the method: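 Unlinked Zika NS2B hydrophilic domain–NS3 protease complex at 25 nM in 10 mM Tris-HCl pH 8.0, 0.01% Tween 20, with an AMC peptide substrate. Fluorescence change (340/450 nm) over 15 min at room temperature, normalized to controls, fitted to 4-parameter Hill.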
A general note: Quantitative high-throughput screening tests each substance at several concentrations.

Assay [3] has as its target N-terminal Xaa-Pro-Lys N-methyltransferase 1 (Homo sapiens) (UniProt Q9BV86). Kind of assay: qHTS Assay for Inhibitors of N-terminal methyltransferase 1 (NTMT1): LOPAC validation of the NTMT1 SAHH-coupled ThioGlo3 Assay (AID 1347143).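 Also: SAH from peptide methylation measured as thiol fluorescence via SAHH coupling and ThioGlo3; nearly all actives have a fitted effect of over 70% in size.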 Also: potency is read from the fitted curve at half-maximal effect. Conditions: recombinant NTMT1, SAHH-coupled ThioGlo3 fluorescence; series mostly up to 114 µM. The gist of the method:
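Steps: dispense 125nM NTMT1; pin-transfer test compounds at several concentrations, with 1uM RCC1-6 peptide as control; incubate 1 min; start with reagent holding 100uM SAM, 10uM SAHH, 15uM ThioGlo3; read at 0 and 30 min.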

The subject of assay [4] is Zika virus NS2B-NS3 protease (unlinked). Description: Optimization of GU AMC qHTS for Zika virus inhibitors: Unlinked NS2B-NS3 protease assay (AID 1347151). Also: nearly all actives have a fitted effect of over 80% in size. Also: potency is read from the fitted curve at half-maximal effect. As to conditions: recombinant ZIKV NS2B-NS3 protease, fluorogenic AMC substrate; series mostly up to 52.5 µM. The essentials:
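Unlinked protease (25 nM final); buffer 10 mM Tris-HCl pH 8.0 + 0.01% Tween 20; AMC substrate; 15 min RT, dark; Δfluorescence normalized to no-inhibitor/no-enzyme controls; 4-parameter Hill fit.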

Assay [5] concerns the target Lysine-specific demethylase 5B (Homo sapiens) (UniProt Q9UGL1). Kind of assay: Optimization screen for KDM5B Histone Demethylases FDH coupled qHTS against the LOPAC library (AID 1347166). Conditions: KDM5B demethylation, FDH-coupled NADH fluorescence (FDH is formaldehyde dehydrogenase); series mostly up to 57.5 µM. The essentials:
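KDM5BDeltaAP (200nM final) in 50mM HEPES pH 7.5, 0.01% Tween-20 was preincubated with compound for 10 min at room temperature. A substrate mix of 12.5uM H3K4Me3, 25uM a-ketoglutarate, ascorbate, Fe2+, NAD+ and formaldehyde dehydrogenase was then added. NADH fluorescence (340/450 nm) was read initially and after 30 min.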

A short description of assay [6]: qHTS of pediatric cancer cell lines to identify multiple opportunities for drug repurposing: Confirmatory screen for RD cells (AID 1347124).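 Also: cells exposed to compound for 48 h before viability readout; nearly all actives have a fitted effect of over 65% in size.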 Also: potency is read from the fitted curve at half-maximal effect. As to conditions: RD rhabdomyosarcoma cell viability; series mostly up to 45.9 µM. The essentials:
as §1

Assay [7] in a line: qHTS of pediatric cancer cell lines to identify multiple opportunities for drug repurposing: Confirmatory screen for Saos-2 cells (AID 1347127). Also: nearly all actives have a fitted effect of over 60% in size. Also: potency is read from the fitted curve at half-maximal effect. Conditions: Saos-2 osteosarcoma cell viability; series mostly up to 45.9 µM. The gist of the method:
as §1

In assay [8] the test system is Zika virus NS2B-NS3 protease (unlinked complex). Kind of assay: Primary screen GU Rhodamine qHTS for Zika virus inhibitors: Unlinked NS2B-NS3 protease assay (AID 1347159). Also: nearly all actives have a fitted effect of over 60% in size. As to conditions: Recombinant ZIKV NS2B-NS3 protease, Rhodamine110 substrate fluorescence; series mostly up to 107 µM. The gist of the method: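 Enzyme 25 nM in Tris-HCl pH 8.0 + 0.01% Tween 20; compounds up to 114 microM, 15 min RT dark; + Rhod110 substrate 1.5 microM; read t0 and 15 min; delta fluorescence → % inhibition → 4-parameter Hill fit.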

In assay [9] the test system is Zika virus NS2B-NS3 protease (linked construct). Description: Primary screen NINDS Rhodamine qHTS for Zika virus inhibitors (AID 1347160). Also: nearly all actives have a fitted effect of over 55% in size. Conditions: purified NS2B-NS3 protease, Rhodamine110 substrate fluorescence; series mostly up to 57.1 µM. The essentials:
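Enzyme (25 nM, linked NS2B-NS3) was preincubated 15 min with compound in 10 mM Tris-HCl pH 8.0, 0.01% Tween 20. Rhodamine110 substrate (1.5 microM) was then added and fluorescence read at start and after 15 min.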

For another assay, the target named is Furin (Homo sapiens) (UniProt P09958). Description: Furin counterscreen qHTS for Zika virus inhibitors (AID 1347149).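 Also: purified recombinant full-length human furin enzyme at 5 nM; fluorescence gain from furin cutting a BOC-RVRR-AMC peptide substrate over 15 min; top concentration of the series differs between compounds; nearly all actives have a fitted effect of over 70% in size.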 As to conditions: furin enzymatic counterscreen, fluorogenic substrate; series mostly up to 57.5 µM. The gist of the method: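 Counterscreen measures cleavage of 2 microM BOC-RVRR-AMC, below its ~15 microM Km, by 5 nM full-length human furin at pH 7.0 after a 15-min compound preincubation. Inhibition derives from the 15-min fluorescence increase at 37C.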
Background: Counterscreens check selectivity or assay interference.

The nature of assay [10]: Vero cells viability qHTS for Zika virus inhibitors (AID 1347167). As to conditions: cytotoxicity counter-screen (Zika); series mostly up to 45.9 µM. The essentials:
(§2)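 qHTS titration; 24-48 h compound exposure, 37 degrees C/5% CO2; DMEM, 4% FBS; CellTiter Glo ATP luminescence.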

The nature of assay [11]: HepG2 cells viability qHTS for Zika virus inhibitors (AID 1347168). Conditions: Zika counter-screen; series mostly up to 45.9 µM. The gist of the method:
as §2

Assay [12] in a line: Tertiary RLuc qRT-PCR qHTS assay for Zika virus inhibitors (AID 1347169). Also: potency is read from the fitted curve at half-maximal effect; nearly all actives have a fitted effect of over 55% in size. As to conditions: infected Vero cells, reporter luminescence, 48-72 h; series mostly up to 5.25 µM. The essentials: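 Vero, 1,000 cells/well, o/n 37 C; cpd pinned in DMSO; ZIKV-RLuc Cambodian, MOI 1-2, 48-72 h 37 C; live-cell RLuc substrate, lum read at 1-1.5 h.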

Sequence of Lysine-specific demethylase 5B (Homo sapiens) (Q9UGL1 whole entry, looked up): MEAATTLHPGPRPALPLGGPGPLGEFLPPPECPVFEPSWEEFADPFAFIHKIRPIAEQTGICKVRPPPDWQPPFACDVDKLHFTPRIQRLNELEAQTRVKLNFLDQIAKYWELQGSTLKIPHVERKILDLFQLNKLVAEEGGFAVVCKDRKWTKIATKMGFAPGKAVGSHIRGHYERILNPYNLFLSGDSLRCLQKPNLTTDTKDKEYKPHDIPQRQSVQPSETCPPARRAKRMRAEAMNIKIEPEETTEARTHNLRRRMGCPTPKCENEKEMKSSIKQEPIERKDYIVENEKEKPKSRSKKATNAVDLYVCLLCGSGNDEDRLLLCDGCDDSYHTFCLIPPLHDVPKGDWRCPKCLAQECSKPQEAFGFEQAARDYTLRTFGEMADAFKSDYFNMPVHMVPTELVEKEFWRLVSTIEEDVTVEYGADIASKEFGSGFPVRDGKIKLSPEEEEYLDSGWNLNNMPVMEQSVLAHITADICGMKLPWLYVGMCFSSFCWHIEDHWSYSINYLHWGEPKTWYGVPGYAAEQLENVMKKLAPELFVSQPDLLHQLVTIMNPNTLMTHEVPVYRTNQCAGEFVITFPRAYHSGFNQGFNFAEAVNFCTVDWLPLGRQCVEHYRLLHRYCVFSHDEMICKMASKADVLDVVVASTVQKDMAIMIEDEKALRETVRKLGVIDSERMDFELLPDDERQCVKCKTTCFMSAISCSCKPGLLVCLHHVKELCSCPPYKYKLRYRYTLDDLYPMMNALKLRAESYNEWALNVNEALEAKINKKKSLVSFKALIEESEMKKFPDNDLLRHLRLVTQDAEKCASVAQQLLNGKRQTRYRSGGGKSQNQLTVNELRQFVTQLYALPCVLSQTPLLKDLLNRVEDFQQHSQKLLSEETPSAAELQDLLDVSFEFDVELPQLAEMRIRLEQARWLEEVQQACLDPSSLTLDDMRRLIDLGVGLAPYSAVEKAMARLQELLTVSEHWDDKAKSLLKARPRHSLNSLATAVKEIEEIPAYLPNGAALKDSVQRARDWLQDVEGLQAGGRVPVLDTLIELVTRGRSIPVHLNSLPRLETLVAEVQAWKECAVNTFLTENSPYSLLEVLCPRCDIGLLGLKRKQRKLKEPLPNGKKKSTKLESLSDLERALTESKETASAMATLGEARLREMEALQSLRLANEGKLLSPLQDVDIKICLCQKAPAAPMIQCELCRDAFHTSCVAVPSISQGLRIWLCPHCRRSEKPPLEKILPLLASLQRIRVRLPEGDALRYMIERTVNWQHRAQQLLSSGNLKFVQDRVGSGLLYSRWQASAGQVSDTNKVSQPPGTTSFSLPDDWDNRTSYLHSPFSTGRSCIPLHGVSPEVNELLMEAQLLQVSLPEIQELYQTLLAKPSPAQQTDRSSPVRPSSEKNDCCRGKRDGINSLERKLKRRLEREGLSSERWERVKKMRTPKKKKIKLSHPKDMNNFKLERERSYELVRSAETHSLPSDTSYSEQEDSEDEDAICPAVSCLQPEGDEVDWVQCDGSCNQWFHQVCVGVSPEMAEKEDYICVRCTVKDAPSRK
Sequence of N-terminal Xaa-Pro-Lys N-methyltransferase 1 (Homo sapiens) (Q9BV86 whole entry, looked up): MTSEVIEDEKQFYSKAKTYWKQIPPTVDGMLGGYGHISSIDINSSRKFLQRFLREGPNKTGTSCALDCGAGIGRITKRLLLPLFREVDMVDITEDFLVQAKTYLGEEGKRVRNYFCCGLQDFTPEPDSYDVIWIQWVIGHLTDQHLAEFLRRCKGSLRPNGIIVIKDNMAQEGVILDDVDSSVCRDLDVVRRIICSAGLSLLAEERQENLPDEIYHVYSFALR
Sequence of Furin (Homo sapiens) (P09958 whole entry, looked up): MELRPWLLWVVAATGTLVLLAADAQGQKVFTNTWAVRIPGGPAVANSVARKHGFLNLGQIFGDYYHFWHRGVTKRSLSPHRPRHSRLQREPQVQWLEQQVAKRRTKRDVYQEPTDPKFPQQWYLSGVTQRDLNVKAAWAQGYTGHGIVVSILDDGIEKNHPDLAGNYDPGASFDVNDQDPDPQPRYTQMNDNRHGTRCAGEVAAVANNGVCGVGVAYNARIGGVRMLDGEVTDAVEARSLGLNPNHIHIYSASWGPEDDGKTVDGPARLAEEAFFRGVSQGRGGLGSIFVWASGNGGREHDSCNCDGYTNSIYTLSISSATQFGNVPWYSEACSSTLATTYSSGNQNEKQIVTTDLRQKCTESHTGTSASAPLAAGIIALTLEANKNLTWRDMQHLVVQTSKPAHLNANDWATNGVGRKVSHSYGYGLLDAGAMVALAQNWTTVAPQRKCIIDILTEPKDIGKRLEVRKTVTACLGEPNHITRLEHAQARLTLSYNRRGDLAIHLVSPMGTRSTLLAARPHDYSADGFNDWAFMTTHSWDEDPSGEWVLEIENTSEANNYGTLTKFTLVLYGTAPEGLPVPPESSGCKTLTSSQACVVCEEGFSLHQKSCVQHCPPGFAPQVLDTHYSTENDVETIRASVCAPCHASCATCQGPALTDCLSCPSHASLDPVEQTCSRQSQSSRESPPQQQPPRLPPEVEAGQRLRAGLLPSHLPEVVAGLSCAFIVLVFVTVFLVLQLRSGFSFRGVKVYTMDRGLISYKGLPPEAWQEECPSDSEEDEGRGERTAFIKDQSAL

Consider `CN(C)C(=S)SC(=S)N(C)C`, for which the Potency in assay [1] was 4.14 µM (active). Further, the Potency entry in assay [2] is “inactive”.

Consider `C1CCc2nnnn2CC1`, for which the Potency entry in assay [3], in [4] and in assay [2] was “inactive” in each case. In addition, the compound was called inactive in assay [5].

As for `C[C@]12C=CC(=O)C=C1CC[C@@H]1[C@@H]2[C@@H](O)C[C@@]2(C)[C@H]1CC[C@]2(O)C(=O)CO`, the Potency result in assay [6], in [1], in [7] and in assay [2] was “inactive” in each case.

On to `CCCC(=O)O[C@]1(C(=O)CO)CC[C@H]2[C@@H]3CCC4=CC(=O)CC[C@]4(C)[C@H]3[C@@H](O)C[C@@]21C`, for which the Potency result in assay [6], in assay [1] and in assay [2] was “inactive” in each case.

As to `C=C1C[C@H]2[C@@H]3C=C(C)C4=CC(=O)CC[C@]4(C)[C@H]3CC[C@]2(C)[C@@]1(OC(C)=O)C(C)=O`, the Potency result in assay [6], in [1], in assay [7] and in assay [2] was “inactive” each time.

On to `CCC(C(=O)OCCN(CC)CC)c1ccccc1` (stereo not given), for which the Potency entry in assay [6], in [1], in assay [7] and in [2] was “inactive” in each case.

For the compound `O=C(CCCN1CCC(O)(c2ccc(Br)cc2)CC1)c1ccc(F)cc1`, the Potency result in assay [7] and in assay [2] was “inactive” in each case.

As to `C[C@]12CCC(=O)C=C1CC[C@H]1[C@@H]3CC[C@](O)(C(=O)CO)[C@@]3(C)C[C@H](O)[C@@]12F`, the Potency entry in [6], in assay [7] and in [2] was “inactive” throughout.

On to `CC(=O)[C@H]1CC[C@H]2[C@@H]3C[C@H](C)C4=CC(=O)CC[C@]4(C)[C@H]3[C@@H](O)C[C@]12C`, for which the Potency entry in assay [6], in assay [1] and in [2] was “inactive” each time.

For `CC(=O)OCC(=O)[C@@]1(O)CC[C@H]2[C@@H]3CCC4=CC(=O)C=C[C@]4(C)[C@H]3[C@@H](O)C[C@@]21C`, the Potency entry in assay [6], in assay [1] and in [2] was “inactive” throughout. In addition, the outcome in assay [8] and in assay [9] was inactive.

`C[C@H]1C[C@H]2[C@@H]3CCC4=CC(=O)C=C[C@]4(C)[C@@]3(Cl)[C@@H](O)C[C@]2(C)[C@@]1(O)C(=O)CO`: the Potency result in [6], in assay [1], in assay [7] and in [2] was “inactive” each time.

With `NC(=O)CC[C@@H]1NC(=O)[C@H](Cc2ccccc2)NC(=O)[C@H](Cc2ccc(O)cc2)NC(=O)CCSSC[C@@H](C(=O)N2CCC[C@H]2C(=O)N[C@@H](CCCN=C(N)N)C(=O)NCC(N)=O)NC(=O)[C@H](CC(N)=O)NC1=O`, the Potency result in [1], in assay [7] and in [2] was “inactive” in each case.

Consider `CCCCC(=O)O[C@]1(C(=O)CO)CC[C@H]2[C@@H]3CCC4=CC(=O)CC[C@]4(C)[C@H]3[C@@H](O)C[C@@]21C`, for which the Potency result in [1] and in [2] was “inactive” in each case.

As for `OC[C@H]1O[C@@H](n2cnc3c(=S)nc[nH]c32)[C@H](O)[C@@H]1O`, the Potency entry in assay [6] and in assay [2] was “inactive” in each case. Further, in assay [7], the Potency was 4.65 µM (active).

Consider `COc1cc(NS(C)(=O)=O)ccc1Nc1c2ccccc2nc2ccccc12`, for which the Potency in [3] was 50.1 µM (active); in [4], 29.9 µM (active).

Regarding `C[n+]1c2cc(N)ccc2cc2ccc(N)cc21` (tested in a mixture with another compound), the Potency in assay [6] was 0.657 µM (active); in assay [1], 6.57 µM (active).

On to `NC(CO)(CO)CO`, for which the Potency result in [6], in [7] and in assay [2] was “inactive” throughout.

Turning to `COCc1c(C(C)C)nc(C(C)C)c(/C=C/[C@@H](O)C[C@@H](O)CC(=O)O)c1-c1ccc(F)cc1`, the Potency in assay [6] was 0.928 µM (active); in assay [1] it was 0.414 µM (active); in assay [7] it was 0.0657 µM (active). The Potency result in assay [2] is “inactive”.

For the compound `CC(C)(C)CC(C)(C)c1ccc(OCCOCC[N+](C)(C)Cc2ccccc2)cc1`, the Potency entry (with Furin (Homo sapiens); in [4]; in assay [2]; in [10]; in assay [11]) was “inactive” throughout. For the same compound, the result in assay [8] and in assay [9] was inactive. In assay [12], the Potency is 33 µM (active) and 13.1 µM (active) and 10.4 µM (active).

Take `Cc1ccc(O)c2ncccc12`: the Potency result in assay [2] is “inactive”.

`CNCCC=C1c2ccccc2CCc2ccccc21`: the Potency entry in assay [3] and in assay [4] was “inactive” each time. Also, the compound was called inactive in assay [5].

For the compound `CC[C@H](C)C(=O)O[C@H]1CCC=C2C=C[C@H](C)[C@H](CC[C@@H]3C[C@@H](O)CC(=O)O3)[C@H]21`, the Potency result in [3] and in assay [4] was “inactive” throughout. In addition, the compound was called inactive in [5].

With `CCC(NC(C)C)C(O)c1ccc(O)c(O)c1` (stereo not given), the Potency entry in assay [4] was “inactive”.

For the compound `Nc1cc(Cl)c(NC2=NCCN2)c(Cl)c1`, the Potency entry in [3] and in assay [4] was “inactive” throughout. In addition, the compound was called inactive in assay [5].

As for `C[C@@H]1C(=O)NC2=Nc3cccc(Cl)c3CN21`, the Potency entry in [3] and in [4] was “inactive” each time. Moreover, the compound was classed as inactive in assay [5].

Regarding `C/C=C(/C(=C/C)c1ccc(O)cc1)c1ccc(O)cc1`, the Potency entry in assay [2] is “inactive”.

As for `O=C1CCC(c2ccc(-n3ccnc3)cc2)=NN1`, the Potency result in assay [3] and in assay [4] was “inactive” each time. The compound was classed as inactive in assay [5].

In the case of `N[C@@H](Cc1cnc[nH]1)C(=O)O`, the Potency entry in assay [3] and in [4] was “inactive” in each case. Besides, in assay [5], the compound was classed as inactive.

Consider `CC(C)(CO)[C@@H](O)C(=O)NCCCO`, for which the Potency result in [2] is “inactive”.

Regarding `CC(=O)O[C@H]1C[C@@H]2CC[C@@H]3[C@H](CC[C@@]4(C)[C@H]3C[C@H]([N+]3(C)CCCCC3)[C@@H]4OC(C)=O)[C@@]2(C)C[C@@H]1[N+]1(C)CCCCC1`, the Potency entry in assay [3] and in [4] was “inactive” in each case. In addition, the compound was classed as inactive in [5].
